Measured values: PubChem BioAssay AID1159580 (chemical genetic matrix, 2015)
“And” between values parts separate entries of the source, which are not always exact repeats. Identical values can stand only once. The whole screen tested about 5,500 compounds, of which about 2,000 (36%) were called active. Roughly 18% stayed inconclusive and do not appear here. Rule as the data show it: active = normalized growth mostly below about 0.91 (no sharp cut-off); inconclusive = no clear call, values can overlap the other calls; inactive = mostly above about 0.92. The list shows a part of the results.

Assay: chemical genetic growth profiling, strain panel (AID 1159580);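 also: tested at 20 µM; growth read once vehicle control cultures reached saturation at 30 °C; 1 = growth at the plate median or of vehicle wells; lower values mean less growth of the strain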
Settings: S. cerevisiae deletion strains, growth OD

Measured: normalized growth

CCn1cc(C(=O)O)c(=O)c2cnc(N3CCCC3)nc21
active: locus YAL021C, strain ccr4, active compounds read low 0.898
inactive: locus YAL026C, strain drs2, active compounds read low 0.956 | locus YAL030W, strain snc1, active compounds read low 0.997 | locus YBL061C, strain skt5, active compounds read low 1.01 | locus YBR009C, strain hhf1, active compounds read low 1.04 | locus YBR021W, strain FUR4, active compounds read low 1.03 | locus YBR023C, strain chs3, active compounds read low 1 | locus YBR171W, strain sec66, active compounds read low 1 | locus YBR229C, strain ROT2, active compounds read low 1.01 | locus YBR231C, strain swc5, active compounds read low 1.03 | locus YBR279W, strain paf1, active compounds read low 0.989 | locus YCL011C, strain gbp2, active compounds read low 1 | locus YCL016C, strain dcc1, active compounds read low 1 | locus YCL029C, strain bik1, active compounds read low 0.997 | locus YCL061C, strain MRC1, active compounds read low 1 | locus YCL069W, strain vba3, active compounds read low 0.997 | locus YCR088W, strain abp1, active compounds read low 1.01 | locus YDL005C, strain med2, active compounds read low 1 | locus YDL035C, strain GPR1, active compounds read low 1.02 | locus YDL040C, strain nat1, active compounds read low 0.991 | locus YDL074C, strain BRE1, active compounds read low 1.04 | locus YDL101C, strain DUN1, active compounds read low 1.02 | locus YDL134C, strain PPH21, active compounds read low 1.03 | locus YDL185W, strain tfp1, active compounds read low 1.01 | locus YDL192W, strain arf1, active compounds read low 0.993 | locus YDR001C, strain nth1, active compounds read low 1.01 | locus YDR069C, strain doa4, active compounds read low 1 | locus YDR101C, strain arx1, active compounds read low 0.999 | locus YDR137W, strain rgp1, active compounds read low 0.95 | locus YDR159W, strain sac3, active compounds read low 1.01 | locus YDR162C, strain NBP2, active compounds read low 1.01 | locus YDR195W, strain ref2 1.04 | locus YDR297W, strain sur2, active compounds read low 1.01 | locus YDR318W, strain mcm21, active compounds read low 1 | locus YDR334W, strain swr1, active compounds read low 1.01 | locus YDR335W, strain msn5, active compounds read low 1 | locus YDR388W, active compounds read low 1.01 | locus YDR392W, strain spt3, active compounds read low 1.03 | locus YDR502C, strain sam2, active compounds read low 1.01 | locus YEL003W, strain gim4, active compounds read low 1.01 | locus YEL037C, strain rad23, active compounds read low 0.999 | locus YEL061C, strain CIN8 (second series), active compounds read low 1 | locus YEL061C, strain CIN8, active compounds read low 0.999 | locus YER015W, strain faa2, active compounds read low 1 | locus YER016W, strain bim1, active compounds read low 1.01 | locus YER110C, active compounds read low 1 | locus YER111C, strain swi4, active compounds read low 1.02 | locus YER155C, strain BEM2 (second series), active compounds read low 0.998 | locus YER155C, strain BEM2, active compounds read low 1.01 | locus YER167W, strain BCK2, active compounds read low 1.01 | locus YFR010W, strain ubp6, active compounds read low 0.997 | locus YGL078C, strain dbp3, active compounds read low 1 | locus YGL086W, strain mad1, active compounds read low 1 | locus YGL167C, strain pmr1, active compounds read low 1.01 | locus YGL173C, strain kem1, active compounds read low 1 | locus YGL227W, strain vid30, active compounds read low 1.01 | locus YGL240W, strain doc1, active compounds read low 1.05 | locus YGL248W, strain PDE1, active compounds read low 1 | locus YGL253W, strain hxk2, active compounds read low 1.04 | locus YGR078C, strain PAC10, active compounds read low 1.01 | locus YGR135W, strain pre9, active compounds read low 1.01 | locus YGR252W, strain gcn5, active compounds read low 1.12 | locus YHR013C, strain ard1, active compounds read low 0.998 | locus YHR027C, strain rpn1, active compounds read low 1 | locus YHR030C, strain SLT2, active compounds read low 1 and 0.991 | locus YHR079C, strain IRE1 (second series), active compounds read low 1 | locus YHR079C, strain IRE1, active compounds read low 0.998 | locus YHR094C, strain hxt1, active compounds read low 0.999 | locus YHR129C, strain ARP1, active compounds read low 1.02 | locus YHR142W, strain chs7, active compounds read low 0.962 | locus YHR200W, strain rpn10, active compounds read low 0.998 | locus YIL066C, strain RNR3, active compounds read low 1.01 | locus YIL073C, strain SPO22, active compounds read low 1.1 | locus YIL125W, strain kgd1, active compounds read low 1.01 | locus YIR030C, strain dcg1, active compounds read low 0.987 | locus YJL092W, strain hpr5, active compounds read low 1.01 | locus YJL095W, strain BCK1 (second series), active compounds read low 1 | locus YJL095W, strain BCK1, active compounds read low 1 | locus YJL115W, strain asf1, active compounds read low 0.94 | locus YJL129C, strain trk1, active compounds read low 1.11 | locus YJL134W, strain LCB3, active compounds read low 1 | locus YJL154C, strain vps35, active compounds read low 0.991 | locus YJL164C, strain tpk1, active compounds read low 0.99 | locus YJL166W, strain qcr8, active compounds read low 0.996 | locus YJL168C, strain set2, active compounds read low 1 | locus YJL187C, strain SWE1 (second series), active compounds read low 0.997 | locus YJL187C, strain SWE1, active compounds read low 1 | locus YJR043C, strain POL32, active compounds read low 1.03 | locus YJR066W, strain TOR1, active compounds read low 0.982 | locus YJR075W, strain HOC1, active compounds read low 1.02
